Laboratory results published in PubChem BioAssay (Tox21).
Results filed as inconclusive are left out. Unmarked numbers belong to inactive results. Calls of active or inactive are those of the source. Calls follow the shape of the dose curve; as a rule, active = well fitted activation curve with a large enough effect in the signal ratio in the repeat runs, with a control signal flat (not every such curve was filed as active); inconclusive = weak or mixed curves; inactive = flat fitted curve, though single readings scatter; the % refers to the signal ratio.

Assay: qHTS assay for small molecule activators of the heat shock response signaling pathway (AID 743210)
Conditions: HeLa HSE-bla reporter, beta-lactamase ratio, 5 h; series mostly up to 62.6 µM
Source text: U.S. Tox21 Program National Center for Advancing Translational Sciences [NCATS] NIH Chemical Genomics Center [NCGC] U.S. Environmental Protection Agency [EPA] National Institutes of Environmental Health Sciences [NIEHS] National Toxicology Program [NTP] U.S. Food and Drug Administration [FDA] Tox21 Assay Overview: Various chemicals, environmental and physiological stress conditions may lead to the activation of heat shock response/ unfolded protein response (HSR/UPR). There are three heat shock transcription factors (HSFs) (HSF-1, -2, and -4) mediating transcriptional regulation of the human HSR. To identify the compounds that activate HSR signaling, HSE-bla HeLa cell line (Invitrogen, Carlsbad, CA, USA) containing a beta-lactamase reporter gene under the control of the heat shock response elements was used to screen the Tox21 10K compound library.
Tox21 Assay Protocol Summary: The CellSensor HSE-bla HeLa cells (Invitrogen, Carlsbad, CA, USA) were dispensed at 1500 cells/6uL/well into 1536-well black wall/clear bottom plates using a Multidrop combi (Thermo Fisher Scientific, Waltham, MA) dispenser. After the assay plates were incubated at 37 C and 5% CO2 overnight, 23 nL of compounds dissolved in DMSO, positive controls or DMSO only was transferred to the assay plate by a Pintool station (Kalypsys, San Diego, CA). The plates were incubated at 37 C for 5 h. After 1 uL of LiveBLAzerTM B/G FRET substrate was added using a Flying Reagent Dispenser (Beckman Coulter, Indianapolis, IN, USA), the plates were incubated at room temperature for 2.5 h, and fluorescence intensity was measured by an Envision plate reader (PerkinElmer, Shelton, CT).
% is scaled to controls: 0 for no effect and ±100 for the full control effect.

Row | Compound | outcome | activation
1 | OCCCCCCCl | inactive | –
2 | Cc1nc([N+](=O)[O-])cn1-c1ccc([N+](=O)[O-])cc1 | inactive | –
3 | CC(=O)N(CC(O)CO)c1c(I)c(C(=O)NCC(O)CO)c(I)c(C(=O)NCC(O)CO)c1I (stereo not given) | inactive | –
4 | CCCCC(C)C(=O)O (stereo not given) | inactive | –
5 | CCOc1ccc(NC(=O)OC(C)C)cc1OCC | inactive | –
6 | COc1ccc(OC)c(NC(=O)CC(C)=O)c1 | inactive | –
7 | O=C(O)c1ccccc1C(=O)OCc1ccccc1 | inactive | –
8 | FC(F)(F)c1ccc(Cl)cc1Cl | inactive | –
9 | O=CO | – | -1.54% [at 5.95 µM]
10 | O=C1CC[C@H](C(=O)N2CCCCC2)N1 | inactive | –
11 | CC1=CC[C@H](CC=O)C1(C)C | inactive | –
12 | Cc1ccccc1OCC1CO1 (stereo not given) | inactive | –
13 | COc1ccc(N=Nc2cc(C)c(N=Nc3ccc(S(=O)(=O)O)cc3)cc2OC)cc1 | inactive | –
14 | C=CCOCC(CO)(COCC=C)COCC=C | inactive | –
15 | C[C@@H]1C[C@H]2[C@@H]3C[C@H](F)C4=CC(=O)C=C[C@]4(C)[C@@]3(F)[C@@H](O)C[C@]2(C)[C@@]1(O)C(=O)CO | inactive | –
16 | Cc1oc(=O)oc1CN1CCN(c2cc3c(cc2F)c(=O)c(C(=O)O)c2n3C(C)S2)CC1 (stereo not given) | inactive | –
17 | C=CCOc1c(Br)cc(Br)cc1Br | inactive | –
18 | NCCc1ccn[nH]1 | inactive | –
19 | CCCCC/C=C/CC(=O)OC | inactive | –
20 | Cc1nc2n(c(=O)c1CCN1CCC(C(=O)c3ccc(F)cc3)CC1)CCS2 | inactive | –

Row | Compound | outcome | activation
21 | C1CCN2C[C@@H]3C[C@@H](CN4CCCC[C@@H]34)[C@H]2C1 | inactive | –
22 | C=CCOc1cc(Cl)ccc1C(=O)NCCN(CC)CC | inactive | –
23 | CC1=NN(c2ccc(S(=O)(=O)O)cc2)C(=O)C1N=Nc1ccccc1 (stereo not given) | inactive | –
24 | CCCCCCCCCCCCC | inactive | –
25 | CC(C)CCO | inactive | –
26 | CC(C)(CO)[C@@H](O)C(=O)NCCCO | inactive | –
27 | CCCCCN(CCCOC)C(=O)C(CCC(=O)O)NC(=O)c1ccc(Cl)c(Cl)c1 (stereo not given) | inactive | –
28 | CC(C)CCCC(C)CC=O (stereo not given) | inactive | –
29 | O=C(c1ccc2c(c1)C(=O)OC2=O)c1ccc2c(c1)C(=O)OC2=O | inactive | –
30 | NS(=O)(=O)c1ccc(Cl)c(S(N)(=O)=O)c1 | inactive | –
31 | Cc1cccc(Nc2ccncc2S(=O)(=O)NC(=O)NC(C)C)c1 | inactive | –
32 | CCC(=O)OCCC(C)CCC=C(C)C (stereo not given) | inactive | –
33 | CC(C)C(=O)Nc1cccc(C(F)(F)F)c1 | inactive | –
34 | CCN1CN(CC)CN(CC)C1 | inactive | –
35 | CC(=O)N1CCN(c2ccc(O)cc2)CC1 | inactive | –
36 | O=[Si]=O | inactive | –
37 | CC(C)COC(=O)/C=C/c1ccccc1 | inactive | –
38 | c1ccc(CNc2ncnc3nc[nH]c23)cc1 | inactive | –
39 | CC(C)C(=O)c1ccccc1 | inactive | –
40 | Nc1cc(S(=O)(=O)O)ccc1S(=O)(=O)O | inactive | –
